Screening results (PubChem BioAssay)
Luc counter: Counterscreen for Luciferase (Kinase-Glo TM) Inhibition; Potency, µM (titrated, usually from 38.3 µM), for inactives: at the top dose activity change, negative = inhibition, most hits filed as inhibitors; Luciferin 4-monooxygenase (Photuris pensylvanica), Q27757; Kinase-Glo luciferase, ATP luminescence, 8 min; 200,000 compounds, 0.28% hits; note: % is set by controls: 0 for no effect and ±100 for the full control effect; nearly all actives have a fitted effect of over 60% in size
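Luminescence was the read-out, taken after 8-minute incubation at ambient temperature. Luciferase turned over luciferin with 10 uM ATP in imidazole pH 7.2 buffer containing KCl, MgCl2, Tween 20 and BSA.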
NPC1 promoter act: qHTS Assay for NPC1 Promoter Activators | Huh7 NPC1 promoter luciferase reporter, 24 h | Potency, µM (titrated, usually from 9.22 µM), inactives show top-dose activation, actives largely listed as activators | 320,000 compounds, 2.4% hits | AID 485313, 2010; note: % of control where 0% means no effect; nearly all actives have a fitted effect of over 60% in size
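Stably transfected Huh7 (NPC1 promoter→luciferase), 1500 cells/well in Opti-MEM + 10% FBS, 2 h settle, then compound 24 h at 37 °C. Luminescence after 10 min with Amplite reagent.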
FLuc modulator: qHTS profiling assay for firefly luciferase inhibitor/activator using purifed enzyme and Km concentrations of substrates (counterscreen for miR-21 project); 360,000 compounds, 6.9% hits; purified FLuc, Km substrates, luminescence inhibition; Luciferin 4-monooxygenase (Photinus pyralis), P08659; Potency, µM (titrated, usually from 57.5 µM), for inactives: at the top dose activity change, negative = inhibition, actives largely listed as inhibitors;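 note: plate controls were vehicle for no effect and reference inhibitor for full effect; nearly all actives have a fitted effect of over 55% in size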
Target sequence (P08659 whole entry, looked up): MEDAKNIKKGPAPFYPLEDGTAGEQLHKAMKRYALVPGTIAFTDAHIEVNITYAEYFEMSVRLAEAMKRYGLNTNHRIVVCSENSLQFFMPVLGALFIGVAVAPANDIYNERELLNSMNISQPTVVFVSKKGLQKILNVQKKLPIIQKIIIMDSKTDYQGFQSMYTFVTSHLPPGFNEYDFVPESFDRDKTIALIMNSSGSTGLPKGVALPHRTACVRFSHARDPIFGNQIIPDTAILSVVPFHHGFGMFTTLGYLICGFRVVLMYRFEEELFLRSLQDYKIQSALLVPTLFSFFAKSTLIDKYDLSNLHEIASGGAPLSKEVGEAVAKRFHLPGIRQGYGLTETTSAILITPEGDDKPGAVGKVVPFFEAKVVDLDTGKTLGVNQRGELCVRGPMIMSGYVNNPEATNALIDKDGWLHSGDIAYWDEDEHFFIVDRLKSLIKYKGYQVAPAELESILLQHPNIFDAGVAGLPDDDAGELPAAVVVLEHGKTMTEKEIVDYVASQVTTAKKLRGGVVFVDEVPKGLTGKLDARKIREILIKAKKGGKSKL
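Biochemical qHTS of compounds, final roughly 60 µM downward over six points, against 10 nM purified firefly luciferase using Km concentrations of substrates (10 uM D-luciferin, 10 uM ATP) in Tris acetate pH 7.5 buffer; luminescence output.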
ELG1 genotoxic: qHTS screen for small molecules that induce genotoxicity in human embryonic kidney (HEK293T) cells expressing luciferase-tagged ELG1; HEK293T ELG1-luciferase reporter, luminescence, 16 h; Potency, µM (top dose mostly 46 µM), inactives show at the top dose activity change, positive = activation, hits mostly activators; AID 504466, 2011; 330,000 compounds, 1.3% hits; note: % of control where 0% means no effect; nearly all actives have a fitted effect of over 60% in size
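Cells (2,000/well) expressing the ELG1-luciferase fusion are dosed by pin tool and kept 16 hr at 37 °C, 5% CO2. Signal comes from ONE-Glo luciferase reagent after 30 min at room temperature.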
SMN2 splice up: qHTS Assay for Enhancers of SMN2 Splice Variant Expression | AID 1458, 2008 | Potency, µM (series often up to 46.1 µM), without a hit: at the top dose activity change, positive = activation, hits mostly activators | 210,000 compounds, 2.8% hits | HEK293 SMN2-luciferase splicing reporter, luminescence, 30-36 h; note: % of control where 0% means no effect; nearly all actives have a fitted effect of over 55% in size
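HEK293 cells carry an SMN2 minigene-luciferase reporter in which exon 7 inclusion puts luciferase in frame. Cells were seeded at 2000 cells/well, attached for 10-12 hours, then exposed to compounds for 30-36 hours at 37C before ONE-Glo luminescence.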
Rab9 promoter act: qHTS Assay for Rab9 Promoter Activators; Huh7 Rab9 promoter-luciferase reporter, luminescence, 24 h; Potency, µM (titrated, usually from 9.22 µM), inactives show at the highest dose activation, negative = inhibition, hits mostly activators; 320,000 compounds, 2.8% hits; AID 485297, 2010; note: % of control where 0% means no effect; nearly all actives have a fitted effect of over 60% in size
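Huh7 cells stably carrying Rab9 promoter–luciferase reporter, plated 1500 cells/well, compound added after 2 h and incubated 24 h at 37 °C; luciferase luminescence then read after 10 min with detection reagent.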
Numbers without * were called inactive; ? = inconclusive; · = no result given; [ ] = dose if it differs, or a comment. This is a sample that favours compounds with a hit; in the whole collection about 7.5% have one here. Calls come from the whole dose curve; as a rule, active = well fitted curve in the direction sought with a large enough effect; inconclusive = small, poorly fitted or top-dose-only effect, or another doubt; inactive = no such curve, though single readings can be large; an effect the other way counts as inactive or inconclusive. Potency is the fitted concentration of half-maximal effect.

SMILES	Luc counter	NPC1 promoter act	FLuc modulator	ELG1 genotoxic	SMN2 splice up	Rab9 promoter act
Cc1cc(C)n(-c2ccc(C(=O)Nc3ccc4c(c3)OCCO4)cc2)n1	-2%	?	8.5µM*	?	17%	?
Cc1cc(C)nc(Nc2nc3ccccc3s2)n1	-2%	?	?	?	3.2µM*	?
Cc1ccoc1C(=O)Nc1ccc2ccccc2c1	·	1µM*	0.38µM*	?	·	0.45µM*
O=C(Nc1nc(=O)c2ccccc2s1)c1ccc(Cl)cc1	-2%	2.8µM*	1.1µM*	1.8µM*	13µM*	2.5µM*
COc1cccc(C(=O)N2c3nc(-c4ccco4)nn3C3(CCCCC3)[C@@H]3CCCC[C@@H]32)c1	·	·	1%	·	·	·
CCOC(=O)CNC(=O)c1ccc(SCC)cc1	·	?	19µM*	?	·	?
CCOc1ccc2[nH]cc(-c3csc(N)n3)c2c1	·	2%	-1%	0%	·	-1%
COc1ccccc1NC(=O)c1c[nH]c2ccccc12	·	?	21µM*	?	·	26%
CCC(=O)Nc1nc2nc(-c3ccccc3)cc(=O)n2[nH]1	·	1%	?	0%	·	7%
O=C(O)C1Cc2[nH]cnc2C(c2ccccc2O)N1 (stereo not drawn)	2%	0%	-11%	0%	2%	-4%
O=C1OC2(CCCCC2)OC(=O)C1=CNc1ccc2c(c1)OCO2	-2%	8%	?	5%	11%	0%
COc1ccc(-c2nc3ccccc3s2)cc1NC(=O)c1ccc(F)cc1	·	·	-1%	·	-6%	·
O=C(CC1C(=O)NCCN1Cc1ccccc1C(F)(F)F)NCCc1ccccn1 (stereo not drawn)	-1%	1%	-1%	2%	·	-2%
CCN1C(=S)SC(=O)C1=C1C=C(C)N(Cc2ccco2)C(C)=C1	-1%	1.4µM*	3.4µM*	2.6µM*	?	0.63µM*
O=C(CN1C(=O)c2ccccc2S1(=O)=O)c1ccccc1	0%	?	0.6µM*	0%	1%	?
Cc1ccc(Oc2ccc(C(=O)NCc3ccncc3)cc2)cc1	5%	-28%	-13%	5%	-83%	-20%
COc1cccc(CNc2nc3ccccc3n2C)c1O	·	1µM*	9.5µM*	9.2µM*	·	1.8µM*
Cn1c(=O)c2c(SCC(=O)NCC3CCCO3)nc(-c3cccc(F)c3)nc2n(C)c1=O (stereo not drawn)	·	·	1%	·	·	·
CC1(C)CC(=O)C=C(NNC(=O)c2ccccc2O)C1	?	?	0.85µM*	17%	18µM*	3.2µM*
O=C(O)c1cccc(NC(=O)c2ccc(N3C(=O)c4ccc(C(=O)Nc5cccc(C(=O)O)c5)cc4C3=O)cc2)c1	·	17%	27µM*	0%	·	?
Cc1nc2cc(CO)ccc2s1	-3%	0%	12%	-2%	6%	7%
Oc1ccccc1-c1cc(-c2ccccc2)no1	-21%	5.6µM*	0.85µM*	?	3.2µM*	?
COc1cc(/C=N/NC(=O)c2ccccn2)ccc1OC(=O)c1cccs1	·	?	13µM*	?	·	21%
Cc1ccc(C(=O)CC(=O)c2cccc(F)c2)c(O)c1	-1%	6%	12µM*	?	-41%	14%
COc1ccc(NC(=O)c2cccc(F)c2)cc1Cl	-1%	3.5µM*	13µM*	9.2µM*	?	?
SMILES	Luc counter	NPC1 promoter act	FLuc modulator	ELG1 genotoxic	SMN2 splice up	Rab9 promoter act
COc1ccc(OCC(=O)O/N=C(\N)Cc2cccs2)cc1	-2%	6%	?	5%	-7%[1.84 µM]	3%
COc1cccc(Nc2nnc(SCn3nnc4ccccc4c3=O)s2)c1	9%	-6%	-12%	-3%	16%	-9%
CC(=O)Nc1nnc(SCc2ccc(C(=O)Nc3ccccc3F)cc2)s1	-9%	-5%	4%	9%	-17%	14%
Cc1cc(C)n(-c2nnc(NC34CC5CC(CC(C5)C3)C4)nn2)n1	-2%	2µM*	2.4µM*	?	11µM*	3.5µM*
O=C(O)C(=O)/C(=C\c1ccc([N+](=O)[O-])cc1)c1ccc2ccccc2n1	0%	9%	?	20%	13µM*	?
c1ccc2nc(-c3ccc(N4CCOCC4)cc3)ccc2c1	?	0.25µM*	0.27µM*	?	?	0.1µM*
C=CCn1c(N)c(C(=O)NCCC2=CCCCC2)sc1=S	4%	24%	?	?	13µM*	19%
CCOCCc1nnc(NC(=O)C(=O)c2cc(C)n(-c3cccc(C)c3)c2C)s1	·	·	-3%	·	·	·
COc1cccc(CNC(=O)Cc2c(C(=O)O)c(C)cn2C)c1	·	·	2%	·	·	·
O=C1CSC(c2ccc([N+](=O)[O-])cc2)N1c1ccccc1 (stereo not drawn)	·	-1%	0%	0%	·	-1%
CSc1ccc(S(=O)(=O)N2CCC(C(=O)Nc3ccccc3C(F)(F)F)CC2)cc1	·	-3%	-2%	-5%	·	-8%
O=c1cc(-c2ccccc2)nc2nc(-c3ccccc3)[nH]n12	7%	?	11µM*	18µM*	18µM*	?
O=C1C(C2=NC(c3ccccn3)C3C(=O)N(c4ccccc4)C(=O)C23)=C(O)c2ccccc21 (stereo not drawn)	·	1%	3%	3%	·	-2%
COc1cc2oc(=O)c(CC(=O)NCc3ccc(OC)c(OC)c3)c(C)c2cc1Cl	·	·	4%	·	0%	·
CCCOc1cccc(NC(=O)OC2CCN(C)CC2)c1	-4%	1%	3%	5%	-8%	-1%
CCCS(=O)(=O)c1c(S(=O)(=O)CCC)c2cc(CC)ccn2c1C(=O)c1ccc(Cl)cc1	·	·	-4%	·	-4%	·
O=C(CSc1ccc2nc(-c3ccccc3)cn2n1)Nc1ccccc1C(F)(F)F	·	·	-11%	·	·	·
O=C(Cn1cnc2c(NCc3ccccc3)ncnc21)NCCCN1CCCC1=O	·	·	·	5%	·	·
Nc1nc2ccc(Cc3ccncc3)cc2s1	·	19%	17µM*	?	·	?
O=C(O)c1ccc(-c2ccccc2Cl)o1	0%	-3%	-18%	2%	-4%	1%
C/C(=N\NC(=O)c1c[nH]c2ccccc12)c1ccccn1	-7%	2.5µM*	11µM*	?	24%	?
CCc1nn(CC(=O)NCCN2CCN(C)CC2)c(=O)c2cc3c(OC)cccc3n12	·	0%	-2%	-1%	·	0%
O=C(N/N=C/c1ccsc1)c1cc2ccccc2o1	·	1%	?	9%	·	25%
Cc1cccc(-c2nnc(-c3ccc(N)cc3)o2)c1	-19%	?	3.4µM*	?	4.5µM*	2.8µM*
